Laboratory results from PubChem BioAssay (NCI).
This is part of a sample that, as a whole, favours compounds with a hit. Of some 83,000 tested, about 20% had one in any assay.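 Step 1: grow cells in 96-well plates. Step 2: add test compound at a single concentration. Step 3: incubate 48 h. Step 4: record percent growth.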 Active and inactive are the calls of the source. The calls were made as follows: active = growth percent below 10; inactive = the rest.

Experiments:
Experiment in all cases: NCI-60 one-dose screen, 48 h (100 = growth as untreated, 0 = no growth, -100 = all killed)
Settings in all cases: 10 µM unless noted
RPMI-8226 leukemia = system: RPMI-8226 leukemia
OVCAR-8 ovarian = system: OVCAR-8 ovarian
OVCAR-5 ovarian = system: OVCAR-5 ovarian
OVCAR-4 ovarian = system: OVCAR-4 ovarian
SK-OV-3 ovarian = system: SK-OV-3 ovarian
IGROV1 ovarian = system: IGROV1 ovarian
HS 578T breast = system: HS 578T breast
NCI/ADR-RES ovarian = system: NCI/ADR-RES ovarian
T-47D breast = system: T-47D breast
BT-549 breast = system: BT-549 breast
MDA-MB-435 melanoma = system: MDA-MB-435 melanoma
SW-620 colon = system: SW-620 colon
MCF7 breast = system: MCF7 breast
HCT-116 colon = system: HCT-116 colon
HCC-2998 colon = system: HCC-2998 colon
KM12 colon = system: KM12 colon
OVCAR-3 ovarian = system: OVCAR-3 ovarian

Measured: growth

O=C1Nc2ccccc2C12C=C(c1ccccc1)Nc1c2c(-c2ccccc2)nn1-c1ccccc1 (stereo not drawn)
inactive: RPMI-8226 leukemia 40.8% | OVCAR-8 ovarian 46.6% | OVCAR-5 ovarian 73% | OVCAR-4 ovarian 78% | SK-OV-3 ovarian 87% | IGROV1 ovarian 67.9% | HS 578T breast 78.9% | NCI/ADR-RES ovarian 66.2% | T-47D breast 61.7% | BT-549 breast 70.1% | MDA-MB-435 melanoma 65.1% | SW-620 colon 75.6% | MCF7 breast 39% | HCT-116 colon 48.6% | HCC-2998 colon 72.3% | KM12 colon 56.1%

OCCNc1nc(NCCO)nc(Nc2ccc(C3=NN(c4cc(Cl)cc(Cl)c4)C(c4ccc(C(F)(F)F)cc4)C3)cc2)n1 (stereo not drawn)
inactive: OVCAR-8 ovarian 39.5% | OVCAR-5 ovarian 89% | OVCAR-4 ovarian 53.6% | SK-OV-3 ovarian 70.1% | IGROV1 ovarian 41.7% | NCI/ADR-RES ovarian 55.6% | T-47D breast 53.5% | BT-549 breast 60.8% | SW-620 colon 60.1% | MCF7 breast 10.7% | HCT-116 colon 32.7% | HCC-2998 colon 45.1% | KM12 colon 26%
active: RPMI-8226 leukemia -1.42% | OVCAR-3 ovarian 4.39%

CCOC(=O)C(=Cc1c(-c2ccccc2)[nH]c2ccccc12)C(=O)OCC
inactive: OVCAR-8 ovarian 39.4% | OVCAR-5 ovarian 98.3% | OVCAR-4 ovarian 49.9% | SK-OV-3 ovarian 94.5% | IGROV1 ovarian 34.7% | NCI/ADR-RES ovarian 24.7% | T-47D breast 21.1% | BT-549 breast 67.1% | MDA-MB-435 melanoma 14.5% | SW-620 colon 53.5% | MCF7 breast 41.6% | HCT-116 colon 41% | HCC-2998 colon 80.7% | KM12 colon 24.1%
active: RPMI-8226 leukemia -47.8%

O=C1[C@@H](OS(=O)(=O)CC(F)(F)F)[C@H](c2ccc(F)cn2)N1c1cc2c3ccccc3ccc2c2ccccc12
inactive: RPMI-8226 leukemia 25.1% | OVCAR-8 ovarian 78.6% | OVCAR-5 ovarian 104% | OVCAR-4 ovarian 86.3% | SK-OV-3 ovarian 95.8% | IGROV1 ovarian 70% | HS 578T breast 68.3% | NCI/ADR-RES ovarian 72.2% | T-47D breast 84.9% | BT-549 breast 66.2% | MDA-MB-435 melanoma 30.5% | SW-620 colon 47.6% | MCF7 breast 64% | HCT-116 colon 79.3% | HCC-2998 colon 105% | KM12 colon 87%

COCCOCCOCc1n(Cc2ccc3ccccc3c2)c2ccccc2[n+]1Cc1ccc2ccccc2c1
inactive: OVCAR-5 ovarian 21.4% | OVCAR-4 ovarian 17% | HS 578T breast 39.9% | NCI/ADR-RES ovarian 105% | SW-620 colon 18.9% | HCT-116 colon 20.1% | HCC-2998 colon 17.8%
active: RPMI-8226 leukemia -6.22% | OVCAR-8 ovarian 9.98% | SK-OV-3 ovarian 2.88% | IGROV1 ovarian -7.12% | T-47D breast -3.39% | BT-549 breast 1.44% | MDA-MB-435 melanoma 7.86% | MCF7 breast 7.6% | KM12 colon -25.9%

COC(=O)c1oc2c(C(=O)/C=C/c3ccc(OC)cc3)c(OCCCN3CCCCC3)ccc2c1C
inactive: OVCAR-5 ovarian 23.3% | OVCAR-4 ovarian 14.1% | SK-OV-3 ovarian 28.5% | OVCAR-3 ovarian 26.5% | HS 578T breast 12.6% | T-47D breast 38.5% | BT-549 breast 22.9%
active: RPMI-8226 leukemia -65.7% | IGROV1 ovarian 9.13% | NCI/ADR-RES ovarian 0.873% | MDA-MB-435 melanoma 6.56% | SW-620 colon -17.9% | MCF7 breast 6.82% | HCT-116 colon 1.36% | HCC-2998 colon -45% | KM12 colon -11.5%

CC(=O)[C@@H]1CC[C@]2(C(=O)O)CC[C@]3(C)[C@H](CC[C@@H]4[C@@]5(C)Cc6c([nH]c7ccccc67)C(C)(C)[C@@H]5CC[C@]43C)[C@@H]12
inactive: RPMI-8226 leukemia 43.2% | OVCAR-8 ovarian 62.7% | OVCAR-5 ovarian 101% | OVCAR-4 ovarian 65.7% | SK-OV-3 ovarian 86.6% | IGROV1 ovarian 86.8% | HS 578T breast 73.2% | NCI/ADR-RES ovarian 67.6% | T-47D breast 65.5% | BT-549 breast 71.9% | MDA-MB-435 melanoma 81.2% | SW-620 colon 54.5% | MCF7 breast 38.6% | HCT-116 colon 43.5% | HCC-2998 colon 80.5% | KM12 colon 42.2%

CCCCc1n(Cc2ccc3ccccc3n2)cc[n+]1Cc1ccc2ccccc2c1
inactive: OVCAR-5 ovarian 24% | OVCAR-4 ovarian 28.6% | HS 578T breast 16.6% | NCI/ADR-RES ovarian 101% | SW-620 colon 11.2%
active: RPMI-8226 leukemia -7.1% | OVCAR-8 ovarian 2.38% | SK-OV-3 ovarian -14% | IGROV1 ovarian -14.7% | T-47D breast -0.345% | BT-549 breast -16.9% | HCC-2998 colon -6.38% | KM12 colon -42.4%

C=C1C(=O)O[C@H]2[C@H]1CC/C(COC(=O)CCC(=O)OC/C1=C/CC[C@@]3(C)O[C@H]3[C@H]3OC(=O)C(=C)[C@@H]3CC1)=C\CC[C@@]1(C)O[C@@H]21
inactive: OVCAR-8 ovarian 32.8% | OVCAR-5 ovarian 94.6% | OVCAR-4 ovarian 47.3% | SK-OV-3 ovarian 84.9% | IGROV1 ovarian 11.5% | HS 578T breast 79.6% | NCI/ADR-RES ovarian 89.8% | T-47D breast 19.7% | BT-549 breast 67.1% | MDA-MB-435 melanoma 44.5% | MCF7 breast 12% | HCC-2998 colon 93.8% | KM12 colon 85%
active: RPMI-8226 leukemia -0.781% | SW-620 colon 5.48% | HCT-116 colon -43%

COC(=O)[C@]1(C)CCC[C@]2(C)[C@H]3C[C@H]4C(C(C)C)=C[C@]3(CC[C@H]21)[C@@H]1C(=O)N(CCC#N)C(=O)[C@@H]14
inactive: RPMI-8226 leukemia 62% | OVCAR-8 ovarian 85.5% | OVCAR-5 ovarian 116% | OVCAR-4 ovarian 71.7% | SK-OV-3 ovarian 98.8% | IGROV1 ovarian 86.2% | HS 578T breast 89.4% | NCI/ADR-RES ovarian 84.4% | T-47D breast 69.9% | BT-549 breast 59.5% | MDA-MB-435 melanoma 86.5% | SW-620 colon 89.9% | MCF7 breast 72.2% | HCT-116 colon 70.8% | HCC-2998 colon 94.1% | KM12 colon 82.7%

Cc1nc2sc(C(=O)Nc3ccccc3)c(N)c2cc1C(C)O (stereo not drawn)
inactive: RPMI-8226 leukemia 16.9% | OVCAR-8 ovarian 36.4% | OVCAR-5 ovarian 51.3% | OVCAR-4 ovarian 64.5% | SK-OV-3 ovarian 31% | IGROV1 ovarian 40.2% | HS 578T breast 44.9% | NCI/ADR-RES ovarian 15.4% | T-47D breast 44.6% | BT-549 breast 74.3% | SW-620 colon 26.4% | MCF7 breast 16.7% | HCT-116 colon 30.2% | HCC-2998 colon 46.8% | KM12 colon 26.1%
active: MDA-MB-435 melanoma -41.1%

COCCc1n(Cc2ccc3ccccc3c2)c2ccccc2[n+]1Cc1ccc2ccccc2c1
active: RPMI-8226 leukemia -52.7% | OVCAR-8 ovarian -54.6% | OVCAR-5 ovarian -2.95% | OVCAR-4 ovarian -4.37% | SK-OV-3 ovarian -14.6% | IGROV1 ovarian -63.4% | HS 578T breast -6.4% | T-47D breast -16.7% | BT-549 breast -48.5% | MDA-MB-435 melanoma -87.5% | SW-620 colon -73.7% | MCF7 breast -68.1% | HCT-116 colon -81.2% | HCC-2998 colon -78.1% | KM12 colon -86.2%
inactive: NCI/ADR-RES ovarian 84.4%

N#Cc1c(-c2ccc(Cl)cc2)cc(-c2cc3ccccc3o2)nc1SCC(=O)c1ccc(Cl)cc1
inactive: RPMI-8226 leukemia 83.6% | OVCAR-8 ovarian 104% | OVCAR-5 ovarian 88.4% | OVCAR-4 ovarian 104% | SK-OV-3 ovarian 103% | IGROV1 ovarian 71.5% | HS 578T breast 96.3% | NCI/ADR-RES ovarian 97.9% | T-47D breast 108% | BT-549 breast 112% | MDA-MB-435 melanoma 104% | SW-620 colon 94.2% | MCF7 breast 112% | HCT-116 colon 94.1% | HCC-2998 colon 102% | KM12 colon 94.9%

CC(=O)c1ccc(NC(=O)CSc2nnc(-c3cc(-c4ccc(C)cc4)nc4ccccc34)o2)cc1
active: RPMI-8226 leukemia 7.74% | OVCAR-4 ovarian -12.5% | HCT-116 colon -7.47%
inactive: OVCAR-8 ovarian 49.3% | OVCAR-5 ovarian 101% | SK-OV-3 ovarian 81.7% | IGROV1 ovarian 57.3% | HS 578T breast 23.3% | NCI/ADR-RES ovarian 60.2% | T-47D breast 44.8% | BT-549 breast 59.1% | MDA-MB-435 melanoma 80.9% | SW-620 colon 28.4% | MCF7 breast 26.6% | HCC-2998 colon 102% | KM12 colon 72%

N#Cc1c(NC(=O)c2cccs2)[n+]([O-])c2cc(C(F)(F)F)ccc2[n+]1[O-]
active: IGROV1 ovarian -54.2%
inactive: RPMI-8226 leukemia 95.5% | OVCAR-8 ovarian 95.4% | OVCAR-5 ovarian 111% | OVCAR-4 ovarian 94.1% | SK-OV-3 ovarian 97.2% | HS 578T breast 84.5% | NCI/ADR-RES ovarian 107% | T-47D breast 90.2% | BT-549 breast 93.9% | MDA-MB-435 melanoma 106% | SW-620 colon 89% | MCF7 breast 98.7% | HCT-116 colon 95.2% | HCC-2998 colon 99.2% | KM12 colon 108%

NCCCn1c2c(c3cc(-c4ccn[nH]4)ccc3c1=O)C(=O)c1ccccc1-2
inactive: RPMI-8226 leukemia 51.3% | OVCAR-8 ovarian 40.6% | OVCAR-5 ovarian 98.8% | OVCAR-4 ovarian 50.3% | SK-OV-3 ovarian 81.5% | IGROV1 ovarian 35.4% | HS 578T breast 62.3% | NCI/ADR-RES ovarian 45.8% | T-47D breast 73.3% | BT-549 breast 77.3% | MDA-MB-435 melanoma 63% | SW-620 colon 24.6% | MCF7 breast 13% | HCT-116 colon 19.1% | HCC-2998 colon 60.6% | KM12 colon 38.7%

CCOCCc1c(O)nc(SC)[nH]c1=O
inactive: RPMI-8226 leukemia 94.4% | OVCAR-8 ovarian 103% | OVCAR-5 ovarian 87.3% | OVCAR-4 ovarian 108% | SK-OV-3 ovarian 102% | IGROV1 ovarian 100% | HS 578T breast 92.9% | NCI/ADR-RES ovarian 96.5% | T-47D breast 110% | BT-549 breast 110% | MDA-MB-435 melanoma 120% | SW-620 colon 90.9% | MCF7 breast 99.7% | HCT-116 colon 100% | HCC-2998 colon 39.4% | KM12 colon 101%

Nc1c(C(=O)c2ccccc2)sc2nc(-c3cc4ccccc4o3)cc(-c3ccc(Cl)cc3)c12
inactive: RPMI-8226 leukemia 82.7% | OVCAR-8 ovarian 95.8% | OVCAR-5 ovarian 107% | OVCAR-4 ovarian 98.3% | SK-OV-3 ovarian 106% | IGROV1 ovarian 55.8% | HS 578T breast 136% | NCI/ADR-RES ovarian 108% | T-47D breast 90% | BT-549 breast 97.9% | MDA-MB-435 melanoma 108% | SW-620 colon 118% | MCF7 breast 92% | HCT-116 colon 101% | HCC-2998 colon 108% | KM12 colon 93.4%
